Bioassay records from PubChem BioAssay.
Sampled rows, rich in hits. Any-hit rate of the full collection: about 1.3%.
PREPL inh = inhibits the human prolyl oligopeptidase-like enzyme; Q4J6C6; recombinant PREPL, fluorescence polarization activity-based probe; inhibition, % at 5.96 µM; actives 0.68% (n = 320,000); in the data active = inhibition above about 43%
PME-1 primary = PME-1 (human) inhibition. actives 0.53% (n = 320,000). inhibition, % at 5.9 µM. recombinant PME-1, FP-Rh probe fluorescence polarization. Q9Y570. AID 2130;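 active = inhibition above the campaign mean of all compounds plus 3 SD, cut at about 26% in these data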;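 also: competitive labeling of PME-1 active site by serine hydrolase directed probe; inhibitors block probe labeling so polarization falls and inhibition rises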
LYPLA1 counter = counter-screen for PME1 inhibitors: inhibitors of human LYPLA1 | actives 0.16% (n = 320,000) | inhibition, % at 5.9 µM | O75608 | recombinant LYPLA1, FP-Rh probe fluorescence polarization | AID 2174;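 active = inhibition above the mean of all tested compounds plus 3 SD, set per campaign, cut at about 14% in these data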;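 also: inhibitors block serine hydrolase probe labeling of LYPLA1 so polarization falls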
Fam108B inh = blocks mouse Fam108B hydrolase in RBBP9 counter-screen; recombinant Fam108B, FP-Rh probe fluorescence polarization; inhibition, % at 9.51 µM; actives 0.33% (n = 300,000);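 active = inhibition above the screen mean inhibition plus 3 SD, computed separately per campaign, cut at about 18% in these data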;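 also: inhibitors lower polarization as less probe binds the enzyme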
LYPLA2 counter = LYPLA2 (human) inhibition in PME1 counter-screen; recombinant LYPLA2, FP-Rh probe fluorescence polarization; actives 0.38% (n = 320,000); O95372; inhibition, % at 5.9 µM;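 active = inhibition above the screen-wide mean plus 3 SD, limit set per campaign, cut at about 26% in these data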
Target sequence (O95372 whole entry, looked up): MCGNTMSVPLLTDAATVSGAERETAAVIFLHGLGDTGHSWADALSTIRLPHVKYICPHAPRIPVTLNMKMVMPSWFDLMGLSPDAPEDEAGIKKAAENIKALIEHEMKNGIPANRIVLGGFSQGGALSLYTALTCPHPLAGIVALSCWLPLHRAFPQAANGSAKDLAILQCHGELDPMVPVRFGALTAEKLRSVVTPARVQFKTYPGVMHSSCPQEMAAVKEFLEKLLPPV
Each line names hits and unclear results; the compound was inactive in the other large screens.

COc1ccc(OCCn2cc(/C=N/NC(=O)c3ccncc3)c3ccccc32)cc1	PME-1 primary 32.4, LYPLA2 counter 39.3
Cc1ccc(-n2nc3c(=O)n(C(C)C(=O)NCCC4=CCCCC4)nc(C)c3c2C)cc1 (centres undefined)	none
CCOC(=O)c1c2c3c(cccc3n(C)c1=O)C(=O)c1ccccc1-2	PME-1 primary 28.4
N#CCC(=O)c1ccccc1Oc1ccc(Cl)cc1	PME-1 primary 40.5
N=c1oc2cc(O)ccc2cc1C(=O)Nc1nc2ccccc2s1	PME-1 primary 30
c1ccc(CCNc2nc(-c3ccncc3)cs2)cc1	none
COC(=O)N1C(=O)[C@](c2ccccc2)(C(C)C)N1C(=O)OC	PME-1 primary 34.6
O=C(COC(=O)CCC(=O)c1cccs1)Nc1cccc(F)c1	none (no result: Fam108B inh)
Cc1ccc(N2C(=O)c3ccc(C(=O)N4CCN(c5ccc(C)c(C)c5)CC4)cc3C2=O)cc1	none
O=C(Cc1ccccc1)N1CCN(c2ccc([N+](=O)[O-])cc2)CC1	none
Cc1nn(-c2ccccc2)c2ncc(C(=O)c3cc(Cl)ccc3O)cc12	PME-1 primary 29
COc1ccc(-n2c(C)cc(C(=O)COc3ccc(C)nc3[N+](=O)[O-])c2C)cc1	LYPLA2 counter 26.4
O=C1COc2ccc(-c3csc(NCCc4ccccc4)n3)cc2N1	PREPL inh 50.6
N#C/C(=C\c1ccc(-c2ccc([N+](=O)[O-])cc2)o1)C(=O)Nc1nc(-c2cccs2)cs1	none
CC(C)(C)OC(=O)C[C@H]1C/C=C\C[C@H](CC(=O)N(CCO)Cc2ccccc2)C(=O)N[C@@H](Cc2ccccc2)COC1=O	none (no result: PME-1 primary, LYPLA1 counter, Fam108B inh, LYPLA2 counter)
N#Cc1ccccc1Cn1c(=O)n(Cc2ccc(C(=O)NCc3ccco3)cc2)c(=O)c2sccc21	none
Nc1ccc2oc(-c3cc(Br)ccc3Cl)nc2c1	PME-1 primary 28
C=C(C(=O)Oc1c(C(C)(C)C)cccc1C(C)(C)C)c1ccccc1	none (no result: Fam108B inh)
CCN(CC)C(=S)Sc1c(-c2ccccc2)c2cc(Cl)ccc2[nH]c1=O	PME-1 primary 35
CN(C)CCCNS(=O)(=O)c1ccc(N2CCC(c3ccc(Cl)cc3)=N2)cc1	PREPL inh 70.3
CCCc1cc(=O)oc2cc(C)cc(OC(C)C(=O)NCC(O)c3ccccc3)c12 (centres undefined)	none
Cc1cc(C)n2nc(SCc3cc(=O)oc4cc(C)c(C)cc34)nc2n1	none
Cc1cc(C)nc(Nc2ccc(N3CCCC3)cc2)n1	PREPL inh 44.0
Oc1ccccc1N=Nc1nc(-c2ccccc2)c(-c2ccccc2)[nH]1	PME-1 primary 35
Cc1cc(C)n2nc(SCc3cc(=O)oc4ccc5ccccc5c34)nc2n1	PREPL inh 46.9
O=S(=O)(c1ccc(N2CCC(c3ccc(Cl)cc3)=N2)cc1)N(CCO)CCO	none
CCCN(CCC)CCNC(=O)C1CCN(Cc2nc(-c3ccc(Cl)cc3)oc2C)CC1	PREPL inh 45
CCCCN(C)CC(O)Cn1cc(/C=C/C(=O)c2ccc(C)cc2)c2ccccc21 (centres undefined)	PREPL inh 44.5
O=C(c1ccc2nc(-c3ccco3)c(-c3ccco3)nc2c1)N1CCN(c2ncccn2)CC1	PREPL inh 60.7
O=C(N/N=C/c1cc([N+](=O)[O-])cc([N+](=O)[O-])c1O)C(O)(c1ccccc1)c1ccccc1	none (no result: Fam108B inh)
O=C(N=Nc1c(O)n(Cc2ccccc2)c2ccccc12)c1cc2ccccc2cc1O	PME-1 primary 51.1
CS(=O)(=O)N1CCC(C(=O)N2CCN(C(c3ccccc3)c3ccccc3)CC2)CC1	none
O=C(O/N=C\c1ccc(N2CCCCC2)c([N+](=O)[O-])c1)c1cccc(C(F)(F)F)c1	none
CN(C)c1ccc(CNC(=O)c2cc(S(=O)(=O)N3CCOCC3)cn2C)cc1	none
CCOc1ccccc1NC(=O)CC1Nc2cc(C)c(C)cc2NC1=O (centres undefined)	PME-1 primary 34.6
O=C1c2ccccc2C(=O)c2c(Nc3ccc(CCO)cc3)ccc(O)c21	PME-1 primary 28.7, LYPLA2 counter 27.1
CN(CCOc1ccccc1)C(=S)Nc1ccc(OC(F)F)cc1	none
COc1cc(C2C(C#N)=C(N)OC3=C2C(=O)CCC3)c([N+](=O)[O-])cc1OC (centres undefined)	Fam108B inh 19.1
C=CCOc1ccc(/C=N/NC(=O)c2cc3c(OC)cc(OC)cc3[nH]2)cc1	PME-1 primary 41
O=c1c2ccccc2nc(/C=C/c2c[nH]c3ccccc23)n1CCO	PME-1 primary 47.0
Cc1cc(OCC(=O)OCC(=O)NCc2ccco2)ccc1Cl	none
